Among the data in PubChem BioAssay (EPA / NIEHS) are outcome and AC50 values, retold here.

The target in experiment [1] is Estrogen receptor (Homo sapiens) (UniProt P03372). Nature of the experiment: OT_ER_ERaERa_1440: Odyssey Thera (OT) 24-hour HEK293T Protein-Complementation Assay for Estrogen Receptor-alpha/-alpha Homodimer (AID 2283349).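 Note: hits raise fluorescence above DMSO for agonists and antagonists alike.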 In a few lines:
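Readout is the rise in mean fluorescence from reporter fragment complementation when ERα LBD (aa 310-547) units dimerize in HEK293T cells. Measured 24 h after dosing and analysed as increase over DMSO control.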

Experiment [2] shares this target. Nature of the experiment: OT_ER_ERaERa_0480: Odyssey Thera (OT) 8-hour HEK293T Protein-Complementation Assay for Estrogen Receptor-alpha/-alpha Homodimer (AID 2283351).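 Note: rise in fluorescence from reassembled reporter fragments on ERα LBD homodimer in nucleus or whole cell.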 The essentials: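 Binding reporter in which dimerisation of ERα LBD (aa 310-547) fusions reconstitutes a fluorescent reporter in HEK293T cells. Compounds incubated 8 h; mean fluorescence intensity increase versus DMSO scored.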

Experiment [3] deals with T1, Estrogen receptor (Homo sapiens) + Estrogen receptor beta (Homo sapiens) (UniProt P03372+Q92731). The experiment in a line: OT_ER_ERaERb_0480: Odyssey Thera (OT) 8-hour HEK293T Protein-Complementation Assay for Estrogen Receptor-alpha/-beta Heterodimer (AID 2283352). The essentials: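 Human HEK293T cells were treated for 8 hours and receptor heterodimerisation was detected through reconstitution of a fluorescent reporter split between ER-alpha and ER-beta ligand-binding domains. Activity was analysed as gain of signal against DMSO.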

Experiment [4] addresses T1, Estrogen receptor (Homo sapiens) + Estrogen receptor beta (Homo sapiens). The experiment in a line: OT_ER_ERaERb_1440: Odyssey Thera (OT) 24-hour HEK293T Protein-Complementation Assay for Estrogen Receptor-alpha/-beta Homodimer (AID 2283356).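 Note: heteromer of ER alpha and ER beta binding domains; hits raise reporter fluorescence and both agonists and antagonists give an increase.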 The essentials:
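24 h exposure; HEK293T PCA cells with ERα/ERβ LBD fragments; signal rise in nuclear or whole-cell fluorescence over vehicle.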

The target in experiment [5] is Estrogen receptor beta (Homo sapiens) (UniProt Q92731). The experiment in a line: OT_ER_ERbERb_0480: Odyssey Thera (OT) 8-hour HEK293T Protein-Complementation Assay for Estrogen Receptor-beta/-beta Homodimer (AID 2283357).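 Note: active means signal gain over DMSO baseline.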 In a few lines:
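Readout: increase in mean fluorescence intensity (nucleus for agonists; nucleus plus cytoplasm for antagonists) relative to DMSO, from a reporter-fragment complementation of human ER-beta LBD homodimer in HEK293T cells dosed 8 hours.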

The target of experiment [6] is Retinoic acid receptor alpha (Homo sapiens) (UniProt P10276). The experiment in a line: NVS_NR_hRAR_Antagonist: NovaScreen (NVS) Nuclear Receptor Binding Assay for human Retinoic Acid Alpha Receptor Antagonism (RAR) (AID 2283358). The essentials:
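Cell-free TR-FRET binding assay on extracted receptor protein, run in antagonist mode; signal read 2 hours after chemical dosing. Loss of signal was fitted relative to DMSO baseline. Screened at 25 uM in duplicate, actives followed up in concentration series.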

Experiment [7] addresses Androgen Receptor/SRC-1 Co-activator, AR (gene 367) (UniProt P10275). The experiment in a line: OT_AR_ARSRC1_0960: Odyssey Thera (OT) 16-hour HEK293T Protein-Complementation Assay for Androgen Receptor/SRC-1 Co-activator (AID 2283353).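 Note: actives raise the signal above DMSO so potency reflects increased AR and SRC-1 complex.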 The essentials:
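Interaction of AR with SRC-1 was followed by YFP fragment complementation in HEK293T cells after 16 h of dosing. Gain of nuclear-over-cytoplasmic 488 nm fluorescence against DMSO controls defined activity.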

Experiment [8] shares this target. The experiment in a line: OT_AR_ARSRC1_0480: Odyssey Thera (OT) 8-hour HEK293T Protein-Complementation Assay for Androgen Receptor/SRC-1 Co-activator (AID 2283354).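 Note: hits raise the complementation signal above DMSO so AC50 marks enhancers.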 The essentials:
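HEK293T cells stably expressing AR and SRC-1 fused to split Venus YFP fragments via (Gly4Ser)2 linkers were read 8 h after compound dosing. Complementation was imaged at 488 and 635nm, and nuclear/cytoplasmic fluorescence ratio (488nm) was taken over ≥400 cells; gain-of-signal versus DMSO.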

In experiment [9] the target is Bile acid receptor (Homo sapiens) (UniProt Q96RI1). Nature of the experiment: NVS_NR_hFXR_Antagonist: NovaScreen (NVS) Nuclear Receptor Binding Assay for human Farnesoid X Receptor Antagonism (FXR) (AID 2283350). The essentials:
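Cell-free TR-FRET ligand-binding read-out on human FXR (NR1H4) in antagonist mode, measured 1 h after dosing. Primary screen in duplicate at 25 uM, actives retested in concentration series; signal loss scored versus DMSO.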

Experiment [10] concerns the target rat Mineralocorticoid Receptor (MR), Nr3c2 (gene 25672) (UniProt P22199). The experiment in a line: NVS_NR_rMR: NovaScreen (NVS) Nuclear Receptor Binding Assay for rat Mineralocorticoid Receptor (MR) (AID 2283355). In a few lines:
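Cell-free radioligand binding to MR in adrenalectomized rat brain supernatant, scintillation counted 24 h after dosing. Loss of signal versus DMSO baseline marks displacement. Primary screen in duplicate at 25 uM; actives retested as concentration series.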

Molecules are shown by their SMILES. “And” between values parts separate entries of the source, which are not always exact repeats. Equal entries are not always repeated. Results filed as inconclusive are left out. Some structures have more than one record in an assay (separate samples or runs), and their calls can disagree. The source made the active and inactive calls. Rule for the calls: active = hit-call score of the fitted dose curve at least 0.9, where 1 is the maximum; inconclusive = response in the unintended direction; inactive = score below 0.9.

T1 sequence (P03372 whole entry, looked up, the tested form may be a part): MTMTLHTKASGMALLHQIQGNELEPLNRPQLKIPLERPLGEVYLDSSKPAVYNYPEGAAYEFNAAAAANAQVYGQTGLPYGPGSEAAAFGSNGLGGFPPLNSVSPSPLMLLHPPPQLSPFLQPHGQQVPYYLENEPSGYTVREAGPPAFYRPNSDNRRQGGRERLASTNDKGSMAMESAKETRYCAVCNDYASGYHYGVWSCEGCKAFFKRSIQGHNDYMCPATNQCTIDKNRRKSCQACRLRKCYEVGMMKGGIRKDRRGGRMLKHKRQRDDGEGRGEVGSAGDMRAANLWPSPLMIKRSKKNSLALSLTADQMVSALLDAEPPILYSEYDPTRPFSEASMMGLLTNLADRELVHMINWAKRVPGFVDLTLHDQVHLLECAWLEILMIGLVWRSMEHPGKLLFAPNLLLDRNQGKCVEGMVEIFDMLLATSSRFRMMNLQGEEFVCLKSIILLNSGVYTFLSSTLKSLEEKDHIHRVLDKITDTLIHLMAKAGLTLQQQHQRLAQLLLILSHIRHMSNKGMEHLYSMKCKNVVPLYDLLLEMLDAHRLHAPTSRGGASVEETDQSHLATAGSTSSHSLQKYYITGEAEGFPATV
T1 sequence (Q92731 whole entry, looked up, the tested form may be a part): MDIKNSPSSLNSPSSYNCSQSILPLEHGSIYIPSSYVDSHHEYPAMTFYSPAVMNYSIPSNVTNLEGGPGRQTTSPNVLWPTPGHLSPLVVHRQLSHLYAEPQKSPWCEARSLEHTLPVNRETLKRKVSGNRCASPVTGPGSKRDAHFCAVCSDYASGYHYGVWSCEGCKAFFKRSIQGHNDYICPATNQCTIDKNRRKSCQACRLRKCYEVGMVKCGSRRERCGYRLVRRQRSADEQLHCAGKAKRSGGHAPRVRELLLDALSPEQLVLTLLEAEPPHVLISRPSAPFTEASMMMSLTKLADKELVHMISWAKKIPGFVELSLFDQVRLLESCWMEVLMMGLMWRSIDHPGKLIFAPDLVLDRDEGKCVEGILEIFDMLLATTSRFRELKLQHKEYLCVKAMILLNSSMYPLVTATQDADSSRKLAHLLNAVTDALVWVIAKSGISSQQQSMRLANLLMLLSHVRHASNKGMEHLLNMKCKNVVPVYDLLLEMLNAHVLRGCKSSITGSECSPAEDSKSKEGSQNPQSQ
Estrogen receptor (Homo sapiens), sequence (P03372 whole entry, looked up, the tested form may be a part): as the sequence (P03372 whole entry, looked up, the tested form may be a part) above
Retinoic acid receptor alpha (Homo sapiens), sequence (P10276 whole entry, looked up): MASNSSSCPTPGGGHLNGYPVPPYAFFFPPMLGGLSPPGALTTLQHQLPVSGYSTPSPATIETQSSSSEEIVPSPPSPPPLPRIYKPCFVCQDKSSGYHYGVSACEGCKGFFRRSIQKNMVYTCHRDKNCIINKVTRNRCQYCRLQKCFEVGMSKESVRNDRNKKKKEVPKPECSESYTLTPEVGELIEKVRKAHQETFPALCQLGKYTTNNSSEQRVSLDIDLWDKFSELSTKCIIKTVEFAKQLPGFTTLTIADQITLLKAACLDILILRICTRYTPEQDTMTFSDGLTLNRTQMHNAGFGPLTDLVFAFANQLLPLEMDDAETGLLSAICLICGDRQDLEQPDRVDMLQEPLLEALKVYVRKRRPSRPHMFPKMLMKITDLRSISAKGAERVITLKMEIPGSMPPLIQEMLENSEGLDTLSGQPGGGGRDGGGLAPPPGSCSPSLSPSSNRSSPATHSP
Estrogen receptor beta (Homo sapiens), sequence (Q92731 whole entry, looked up, the tested form may be a part): as the sequence (Q92731 whole entry, looked up, the tested form may be a part) above
Androgen Receptor/SRC-1 Co-activator, AR (gene 367), sequence (P10275 whole entry, looked up, the tested form may be a part): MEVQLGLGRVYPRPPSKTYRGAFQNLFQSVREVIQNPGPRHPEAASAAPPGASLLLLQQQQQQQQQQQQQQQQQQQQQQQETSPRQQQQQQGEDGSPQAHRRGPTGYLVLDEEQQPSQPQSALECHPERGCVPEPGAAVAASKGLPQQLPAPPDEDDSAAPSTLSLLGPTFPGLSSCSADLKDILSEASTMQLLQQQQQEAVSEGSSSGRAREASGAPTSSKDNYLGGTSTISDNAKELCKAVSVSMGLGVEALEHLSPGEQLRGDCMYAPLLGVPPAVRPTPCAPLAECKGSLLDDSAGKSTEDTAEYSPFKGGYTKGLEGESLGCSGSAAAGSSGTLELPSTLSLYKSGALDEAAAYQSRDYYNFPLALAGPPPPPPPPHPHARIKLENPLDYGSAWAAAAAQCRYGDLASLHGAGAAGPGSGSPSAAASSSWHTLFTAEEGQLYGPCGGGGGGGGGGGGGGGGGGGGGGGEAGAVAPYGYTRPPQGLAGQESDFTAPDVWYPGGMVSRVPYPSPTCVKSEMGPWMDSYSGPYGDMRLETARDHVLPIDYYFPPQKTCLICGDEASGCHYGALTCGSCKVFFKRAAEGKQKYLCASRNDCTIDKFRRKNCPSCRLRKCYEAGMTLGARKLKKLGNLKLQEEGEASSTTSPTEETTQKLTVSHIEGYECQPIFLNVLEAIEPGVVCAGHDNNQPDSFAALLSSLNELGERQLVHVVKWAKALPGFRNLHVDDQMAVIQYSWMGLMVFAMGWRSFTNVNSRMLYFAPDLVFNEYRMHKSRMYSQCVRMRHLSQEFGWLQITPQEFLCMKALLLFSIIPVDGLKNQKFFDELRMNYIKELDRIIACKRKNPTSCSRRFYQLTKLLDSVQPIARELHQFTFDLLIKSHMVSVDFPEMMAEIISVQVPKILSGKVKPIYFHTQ
rat Mineralocorticoid Receptor (MR), Nr3c2 (gene 25672), sequence (P22199 whole entry, looked up): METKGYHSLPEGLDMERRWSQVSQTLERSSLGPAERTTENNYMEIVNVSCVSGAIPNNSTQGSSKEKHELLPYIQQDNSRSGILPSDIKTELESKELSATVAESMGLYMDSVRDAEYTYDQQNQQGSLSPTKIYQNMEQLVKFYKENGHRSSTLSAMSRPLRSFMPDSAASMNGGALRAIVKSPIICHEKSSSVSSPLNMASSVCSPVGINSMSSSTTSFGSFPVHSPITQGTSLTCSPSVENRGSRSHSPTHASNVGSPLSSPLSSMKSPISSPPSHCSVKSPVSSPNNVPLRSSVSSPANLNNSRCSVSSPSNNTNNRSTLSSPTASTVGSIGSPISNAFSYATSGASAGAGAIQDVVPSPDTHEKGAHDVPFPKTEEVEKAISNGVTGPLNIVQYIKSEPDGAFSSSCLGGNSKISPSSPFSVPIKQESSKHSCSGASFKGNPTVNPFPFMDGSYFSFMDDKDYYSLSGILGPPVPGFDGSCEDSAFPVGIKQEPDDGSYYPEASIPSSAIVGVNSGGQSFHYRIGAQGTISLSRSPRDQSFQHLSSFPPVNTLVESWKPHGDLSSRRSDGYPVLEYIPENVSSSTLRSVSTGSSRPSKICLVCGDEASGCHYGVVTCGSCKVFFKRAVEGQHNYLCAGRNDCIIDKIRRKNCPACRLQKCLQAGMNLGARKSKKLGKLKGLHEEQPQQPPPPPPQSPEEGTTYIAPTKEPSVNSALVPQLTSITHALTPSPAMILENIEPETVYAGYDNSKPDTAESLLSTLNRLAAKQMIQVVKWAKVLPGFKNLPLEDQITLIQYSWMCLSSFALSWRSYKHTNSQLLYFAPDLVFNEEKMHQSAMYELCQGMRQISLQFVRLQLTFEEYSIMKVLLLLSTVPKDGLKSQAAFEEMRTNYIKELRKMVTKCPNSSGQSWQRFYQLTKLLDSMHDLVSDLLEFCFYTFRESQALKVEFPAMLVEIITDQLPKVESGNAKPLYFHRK
Bile acid receptor (Homo sapiens), sequence (Q96RI1 whole entry, looked up): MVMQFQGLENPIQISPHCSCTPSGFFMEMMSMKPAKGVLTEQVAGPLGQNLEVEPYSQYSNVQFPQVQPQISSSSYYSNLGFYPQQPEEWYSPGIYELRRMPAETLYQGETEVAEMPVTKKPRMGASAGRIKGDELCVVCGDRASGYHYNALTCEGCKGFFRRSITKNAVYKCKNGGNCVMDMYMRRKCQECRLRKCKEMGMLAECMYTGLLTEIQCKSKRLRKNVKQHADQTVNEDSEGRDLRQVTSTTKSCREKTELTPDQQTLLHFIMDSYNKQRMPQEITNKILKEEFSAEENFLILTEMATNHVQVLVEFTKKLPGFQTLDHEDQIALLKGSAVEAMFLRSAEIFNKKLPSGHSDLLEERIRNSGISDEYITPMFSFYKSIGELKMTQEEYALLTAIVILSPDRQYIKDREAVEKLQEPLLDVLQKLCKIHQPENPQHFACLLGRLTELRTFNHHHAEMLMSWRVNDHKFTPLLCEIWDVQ

On to `COc1ccc([N+](=O)[O-])cc1N`, for which the result in experiment [1], in experiment [2], in experiment [3], in experiment [4] and in [5] was inactive.

For the compound `NC(=O)N(O)[C@@H]1C=C[C@H](Oc2cccc(Oc3ccc(F)cc3)c2)C1`, the result in experiment [1], in experiment [2] and in experiment [3] was inactive. Moreover, the AC50 (commonly the concentration giving half of the maximal activity seen) in experiment [4] is 34.8 µM (active); in [5] it was 50 µM (active).

For `O=C(O)Cc1cc(I)c(Oc2cc(I)c(O)c(I)c2)c(I)c1`, the outcome in experiment [1], in experiment [2], in experiment [3], in experiment [4], in [5] and in experiment [6] was inactive.

As for `COCC(C)OCC(C)O` (stereo unspecified), the call in [1], in experiment [3], in experiment [7], in [8] and in experiment [4] was inactive.

Consider `CCc1ccc(CCOc2ccc(CC3SC(=O)NC3=O)cc2)nc1` (stereo unspecified), for which the AC50 is 75.1 µM (active) in experiment [1] and 76.7 µM (active) in [2]. The result in experiment [3], in [4] and in experiment [5] was inactive.

For the compound `c1ccc2c(c1)ccc1ccccc12`, the compound was called inactive in experiment [1], in experiment [2], in experiment [7] and in experiment [8].

Regarding `O=c1c(-c2ccc(O)cc2)coc2cc(O)ccc12`, the compound was called inactive in experiment [7] and in experiment [8].

`CCC(=C(c1ccc(O)cc1)c1ccc(OCCN(C)C)cc1)c1ccccc1`: the compound was classed as inactive in experiment [9], in [7], in experiment [8] and in experiment [10]. The AC50 in experiment [7] was 19.8 µM (active) and 20.2 µM (active) and 19.2 µM (active); in experiment [8] it was 46.8 µM (active) and 46.2 µM (active) and 46.6 µM (active).

For `CC(C)(C)CC(C)(C)c1ccc(O)c(-n2nc3ccccc3n2)c1`, the outcome in [1], in experiment [2], in experiment [3], in experiment [4] and in experiment [5] was inactive.

For the compound `CN(C)C=O`, the result in experiment [1], in experiment [2], in experiment [3], in [4] and in experiment [5] was inactive.

With `CC1=C(/C=C/C(C)=C/C=C/C(C)=C/C(=O)O)C(C)(C)CCC1`, the call in experiment [1], in experiment [2] and in experiment [6] was inactive.

`CC[C@H](c1ccc(O)cc1)[C@@H](CC)c1ccc(O)cc1`: the AC50 was 8.83 µM (active) in experiment [9], 35.6 µM (active) in experiment [7] and 100 nM (active) [middle of 5 runs] in experiment [4]. The compound was classed as inactive in experiment [7] and in experiment [8].

Regarding `CCCCCCCCCCCCCC[N+](C)(C)C`, the compound was called inactive in experiment [2]. Moreover, the AC50 in [6] was 28.3 µM (active).

In the case of `Cc1oc(-c2ccccc2)nc1CCOc1ccc(C[C@H](Nc2ccccc2C(=O)c2ccccc2)C(=O)O)cc1`, the call in experiment [1], in experiment [2], in experiment [8], in [4] and in experiment [5] was inactive. Also, the AC50 in [7] was 45.4 µM (active).

Turning to `Nc1cccc2c(N)cccc12`, in [1], the AC50 was 11.9 µM (active). In addition, the call in experiment [2], in experiment [3], in experiment [4] and in [5] was inactive.

`CN1CCC[C@H]1c1cccnc1`: the compound was called inactive in experiment [1], in experiment [2], in experiment [3], in experiment [4] and in experiment [5].

In the case of `CCCOC(=O)c1ccc(O)cc1`, the AC50 in experiment [1] is 31.2 µM (active); in experiment [2] it was 38.4 µM (active); in experiment [3], 16.7 µM (active); in experiment [4], 15.5 µM (active); in [5] it was 7.31 µM (active).

Consider `CCCCCCCC(=O)O`, for which the result in experiment [1], in experiment [2] and in [3] was inactive. The AC50 was 17.1 µM (active) in [4] and 50 µM (active) in experiment [5].

Consider `CC(C)(C)c1cc(C(C)(C)C)c(O)c(C(C)(C)C)c1`, for which the result in [1] and in experiment [2] was inactive. The AC50 is 50 µM (active) in experiment [3], 73.3 µM (active) in experiment [4] and 29.3 µM (active) in experiment [5].

Consider `COCC(C)O` (stereo unspecified), for which the result in [1], in experiment [2] and in experiment [10] was inactive.

`ClC1=C(Cl)C(Cl)(Cl)C(Cl)=C1Cl`: the outcome in experiment [1], in [2] and in [5] was inactive.

On to `CCc1nn(C2CCCCC2)c2cc(C3(C#N)CCC(C(=O)O)CC3)ccc12` (stereo unspecified), for which the compound was called inactive in experiment [1], in experiment [2], in [3], in experiment [4] and in experiment [5].

For the compound `CC(C)(C)c1ccc(O)c(C(C)(C)C)c1`, the compound was called inactive in experiment [1], in experiment [2], in [4] and in experiment [5].

As for `c1ccc2c(c1)Cc1ccccc1-2`, the compound was classed as inactive in experiment [1], in [2], in experiment [3], in [4], in experiment [5] and in experiment [6].

Take `NC(=O)N1C(=O)C(C(=O)c2cc(Cl)cs2)c2cc(F)c(Cl)cc21` (stereo unspecified): the compound was called inactive in experiment [1], in [2], in experiment [7], in experiment [8], in experiment [4] and in experiment [5].

In the case of `CCCCCCC(=O)O`, the call in [1], in [2], in experiment [4] and in experiment [5] was inactive.

Regarding `CCN(CC)CCNc1ccc(CNC=O)c2sc3ccc(OC)cc3c(=O)c12`, the compound was called inactive in experiment [1], in [2] and in experiment [5].

As to `CCCCCCCCOC(=O)CCCCCCCCC(=O)OCCCCCCCC`, the result in [1], in experiment [2], in experiment [3], in experiment [4] and in [5] was inactive.

In the case of `CCOC(=O)CC(O)(CC(=O)OCC)C(=O)OCC`, the outcome in experiment [1], in experiment [2], in [3] and in experiment [5] was inactive.

Take `CCCCCCCCCCCCN1CCCC1=O`: the outcome in experiment [1], in experiment [4] and in [5] was inactive.

As to `CCCCC(CC)COC(=O)CCCCC(=O)OCc1ccccc1` (stereo unspecified), the outcome in experiment [1], in experiment [2], in [3], in experiment [4] and in experiment [5] was inactive.

Regarding `Oc1cc2ccccc2c2ccccc12`, the outcome in experiment [1], in [2], in experiment [4] and in [5] was inactive. The results for the AC50 in [7] and in experiment [8] were 7.07 µM (active) and 8.63 µM (active), respectively.
